Bioassay records (PubChem BioAssay)
M1 ag: agonists of human M1 muscarinic receptor; P11229; CHO-K1 hM1, Fluo-8 calcium fluorescence, agonist mode; 0% DMSO, 100% acetylcholine EC100; activation, % at 3 µM; hit rate 0.33% among 360,000; AID 588814;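 active means activation above the run's mean compound activation plus 3 SD, cut at about 16% in these data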;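 further: peak over basal fluorescence ratio within a 140 s kinetic read after compound addition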
Target sequence (P11229 whole entry, looked up): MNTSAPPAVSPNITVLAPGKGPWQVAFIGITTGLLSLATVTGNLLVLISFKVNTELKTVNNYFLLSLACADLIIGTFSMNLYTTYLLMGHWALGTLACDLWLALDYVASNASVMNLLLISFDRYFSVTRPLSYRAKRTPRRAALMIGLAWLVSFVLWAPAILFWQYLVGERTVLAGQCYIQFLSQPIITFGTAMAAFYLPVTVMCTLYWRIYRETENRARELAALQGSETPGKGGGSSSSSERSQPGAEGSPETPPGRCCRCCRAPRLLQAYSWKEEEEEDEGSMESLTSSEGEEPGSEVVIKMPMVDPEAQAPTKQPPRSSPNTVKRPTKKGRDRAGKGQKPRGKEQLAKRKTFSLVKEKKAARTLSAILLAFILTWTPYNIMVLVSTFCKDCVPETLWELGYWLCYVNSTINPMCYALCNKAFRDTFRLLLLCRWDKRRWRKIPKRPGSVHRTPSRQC
CHO-K1 Ca antag: counter-screen for M1 antagonists: effect in parental CHO-K1 cells; ATP-induced calcium, Fluo-8 fluorescence; inhibition, % at 3 µM; hit rate 0.6% among 360,000; AID 602250;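 active means inhibition above a per-plate cutoff, the plate's mean sample inhibition plus 3 SD, cut at about 24% in these data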
CHRM1 antagonist: blocks human M1 muscarinic receptor; P11229; CHO-K1 hM1, Fluo-8 calcium fluorescence, ACh EC80 antagonist; inhibition, % at 3 µM; hit rate 1.3% among 360,000; AID 588852;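 active means percent inhibition above its own plate's cutoff, namely the mean of that plate's compound wells plus 3 SD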;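 further: peak over basal fluorescence ratio during 140 s after agonist addition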
M1 ag parental: M1 agonist counterscreen hit in parental CHO-K1 cells. Fluo-8 calcium fluorescence; scaled to maximal ATP response, vehicle zero. activation, % at 3 µM. hit rate 0.48% among 360,000. AID 602248; in the data active means activation above about 15%;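 further: untransfected CHO-K1 host cells lacking M1 receptor as counterscreen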
M1 PAM parental: nonselective activator or artifact in parental CHO-K1 calcium assay; ATP EC20, Fluo-8 calcium fluorescence; 0% at ATP EC20, 100% at ATP max; activation, % at 3 µM; hit rate 0.02% among 360,000; AID 602247;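 active means activation above the run cutoff, the mean activation of all test compounds plus 3 SD, cut at about 40% in these data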;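 further: peak over basal fluorescence ratio in a 140 s read after ATP addition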
CHRM1 PAM: human CHRM1 positive allosteric modulation | CHO-K1 hM1, Fluo-8 calcium fluorescence, ACh EC20; 0% = ACh EC20, 100% = maximal ACh | activation, % at 3 µM | hit rate 0.088% among 360,000 | AID 588819; in the data active means activation above about 19%, passing the limit was not always enough
Each line names hits and unclear results; the compound was inactive in the other large screens. Most compounds without a hit are left out; they make up all but 2.3% or so of the library.

O=C(C[C@H]1C/C=C\C[C@H](Cc2ccc(F)cc2)C(=O)O[C@@H](c2ccccc2)CNC1=O)N[C@H](CO)Cc1ccccc1	M1 ag 37
O=C(CN1CCOCC1)Nc1ccccc1-c1ccccc1	none
Cc1ccc(OS(=O)(=O)c2c(C)nn(C)c2Cl)c(C)c1	CHRM1 antagonist 61.7
O=C1CNC(=O)/C1=C\N1CCN(C(c2ccccc2)c2ccccc2)CC1	CHRM1 antagonist 43
O=C(C[n+]1cccc(/C=N/O)c1)NC(=O)Nc1ccccc1	none (no result: M1 ag, CHRM1 antagonist, CHRM1 PAM)
Cc1ccc2nc(N)nnc2c1	none
COc1cc(/C=C2\SC(=S)N(NS(=O)(=O)c3ccc(C)cc3)C2=O)ccc1O	M1 ag parental 24.1
Cc1cccc(CN(C)C)c1CC(O)(c1ccccc1)c1ccccc1	none
CCCCCCCCCCCCCCCC[N+](C)(C)CC	CHRM1 antagonist 90
CC(=NC(C)C)C1=C(O)C(C)OC1=O (stereo unspecified)	none
CC1Cc2ccccc2N1S(=O)(=O)c1cccc(C(=O)N2CC(=O)Nc3ccccc32)c1 (stereo unspecified)	none
Cc1cc(C)nc(NC(=NCCc2c[nH]c3ccccc23)NC(=O)Nc2ccccc2)n1	CHRM1 antagonist 21
COc1ccc(CNC(=O)C[C@H]2C[C@H](C(=O)N3CCCCC3)[C@@]3(C)c4[nH]c5cc(CCC(=O)N(C)C)ccc5c4CCN3C2=O)cc1OC	none
CCOC(=O)CC1C(=O)NCCN1C(=O)c1ccc(Cl)c(Cl)c1 (stereo unspecified)	M1 PAM parental 74
Cc1cccc(NC(=O)C(C)N2C(=O)c3ccccc3S2(=O)=O)n1 (stereo unspecified)	CHO-K1 Ca antag 28, CHRM1 antagonist 28
CCCNC(=O)[C@@H]1CCCN1C(=O)C1CCN(S(=O)(=O)c2ccc(C)cc2)CC1	none
COc1ccc(C(=O)C2CCCN(C/C=C/c3ccccc3OC)C2)c(OC)c1 (stereo unspecified)	CHRM1 antagonist 51
COc1ccc(NC(=O)C2CCN(C(=O)c3ccccc3)CC2)c(OC)c1	CHRM1 antagonist 61
COc1ccc(C2(c3ccc(OC)cc3)NC(=O)N(CC(=O)Nc3ccc(C(N)=O)cc3)C2=O)cc1	none
O=C(C1CCC(CNS(=O)(=O)c2cccs2)CC1)N1CCN(c2ccc(Cl)cc2)CC1 (stereo unspecified)	M1 ag parental 15.9
CCn1c(=O)cc(SCC(=O)Nc2ccc(C)cn2)c2ccccc21	none
CN1CCN(C(=O)/C(C#N)=C/c2ccc(F)cc2)CC1	none
CCCCCCCCCCCCCCCC[n+]1cccc(C(=O)N(CC)CC)c1	CHRM1 antagonist 57
COc1ccc(S(=O)(=O)Nc2ccccc2C(=O)NCc2cccnc2)cc1	none
COc1ccc(CN2CCNC(=O)C2CC(=O)NCC2CCOCC2)cc1C (stereo unspecified)	none
COc1ccc(C(=O)N/C(=C/c2cccnc2)C(=O)N2CCN(C)CC2)cc1OC	none
COc1cc2c(cc1OC)CN(CC(=O)Nc1ccc(S(=O)(=O)N3CCCC3)cc1)CC2	none
CC(=O)Nc1ccc(S(=O)(=O)N2CCN(c3cc(C)ccc3C)CC2)cc1	none
Cc1ccccc1NC(=O)Cc1nc(COC(=O)c2ccc(O)cc2O)cs1	none
O=C1CC(N(O)c2ccccc2)C(=O)N1c1cc(Cl)cc(Cl)c1 (stereo unspecified)	M1 ag 26.8
O=C(NC1CCCCC1)C(c1ccccc1)N1CCCC1 (stereo unspecified)	CHRM1 antagonist 79.8
COC(=O)c1ccccc1NC(=O)COc1ccc2c(c1)OCO2	CHO-K1 Ca antag 29.7
O=C(NC(=S)NNC(=O)c1ccco1)c1ccc(Br)cc1	M1 ag 24.9, M1 ag parental 17.9
Cc1ccccc1NC(=O)c1ccc(C)c(S(=O)(=O)NCc2cccnc2)c1	M1 ag 22
FC(F)(F)c1nnc(Nc2ccc(Cl)cc2)s1	none
Cc1nc2c(nnn2Cc2ccccc2Cl)c(=O)[nH]1	none
OC(c1ccccc1)C(NCCNCc1ccccc1)c1ccccc1 (stereo unspecified)	CHRM1 antagonist 38.3
O=C(c1cc(C2CC2)nn1-c1ccccc1)N1CCN(c2ccccc2O)CC1	none
Clc1ccc(OCCCCN2CCCCC2)cc1	none
O=C(O)c1ccc2c(c1)C(=O)N(c1cccc3ccccc13)C2=O	none
O=C(CNC1CCCCC1)Nc1cccc([N+](=O)[O-])c1	none
COc1ccc(C(=O)C2CCCN(Cc3cnc(N4CCOCC4)s3)C2)c(OC)c1 (stereo unspecified)	none
O=c1[nH]c(Cc2cccs2)nc2scc(-c3ccc(Cl)cc3)c12	none
CC(C)=N/N=C(/c1ccc([N+](=O)[O-])cc1)C12CN3CN(CN(C3)C1)C2	M1 ag 50
c1ccc(-c2csc3ncnc(NCCN4CCOCC4)c23)cc1	none
Cc1ccc(NC(=O)COc2ccc3c(c2)OCO3)c(Cl)c1	CHRM1 PAM 27.0
CCCCN1Cc2ccccc2Oc2cc(Br)ccc2S1(=O)=O	M1 ag 31, CHRM1 PAM 26
CCOC(=O)C1CCCN(c2cc(=O)n(-c3ccccc3Cl)c(=O)[nH]2)C1 (stereo unspecified)	M1 ag 29.2
CN(C)S(=O)(=O)c1ccc(C(=O)NNC(=O)C23CC4CC(CC(C4)C2)C3)cc1	none
CC1(C)CC(NC(=S)NC(=O)c2cc(Br)ccc2Cl)CC(C)(C)N1	M1 ag 21.9
CC(C)C(NC(=O)c1c(F)cccc1F)C(=O)N1CCN(c2ccccc2F)CC1 (stereo unspecified)	none
COc1ccccc1OCC(=O)Nc1cccc(-c2nnc(-c3ccco3)o2)c1	CHRM1 antagonist 24
CCOC(=O)C1CCN(C(=O)COc2ccc(Cl)cc2C)CC1	none
COc1cc(-c2cc(C(=O)Nc3ccccc3N3CCOCC3)c3ccccc3n2)cc(OC)c1OC	none
Cc1ccc(S(=O)(=O)N(CC(O)CN2C(=O)NC(C)(C)C2=O)c2ccccc2)cc1 (stereo unspecified)	none
COc1cc(-c2n[nH]c(=S)n2/N=C/c2cccn2C)cc(OC)c1OC	M1 ag 64, CHRM1 antagonist 39, M1 ag parental 22
CCCC1C(=O)Nc2ccccc2N1C(=O)c1cccc(C)c1 (stereo unspecified)	CHRM1 antagonist 68
COc1c(C)cc(C(=O)C2CCCN(Cc3cccc4nccnc34)C2)cc1C (stereo unspecified)	CHRM1 antagonist 42
